Test results from PubChem BioAssay (NCATS).
Records with an inconclusive call do not appear. Activity calls are given as the source filed them. Unless noted, calls follow the shape of the dose curve; as a rule, active = well fitted cell-killing curve with a large enough effect; inconclusive = small, poorly fitted or top-dose-only effect, or effect the other way; inactive = no such curve, though single readings can be large or run the other way.

Assays:
[1] = Quantitative High-Throughput drug screen in 47 multiple myeloma cell lines against the NCATS MIPE library collection: KMS34_JCRB cell viability assay (AID 1918985); also: nearly all actives have a fitted effect of over 40% in size
Method in brief: (§1)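 Inhibition of viability over 48 h was scored by ATP content (CellTiter-Glo) in 500-cell wells. Zero and full viability were defined by media-only and DMSO-only wells.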

[2] = Quantitative High-Throughput drug screen in 47 multiple myeloma cell lines against the NCATS MIPE library collection: OPM1_PLB cell viability assay (AID 1918989); also: nearly all actives have a fitted effect of over 40% in size
Method in brief: as §1

[3] = Quantitative High-Throughput drug screen in 47 multiple myeloma cell lines against the NCATS MIPE library collection: U266_ATCC cell viability assay (AID 1919864); also: nearly all actives have a fitted effect of over 35% in size
Method in brief: as §1

[4] = Quantitative High-Throughput drug screen in 47 multiple myeloma cell lines against the NCATS MIPE library collection: XG1_PLB cell viability assay (AID 1919866); also: nearly all actives have a fitted effect of over 35% in size
Method in brief: as §1

[5] = Quantitative High-Throughput drug screen in 47 multiple myeloma cell lines against the NCATS MIPE library collection: VP6_DJ cell viability assay (AID 1919867); also: nearly all actives have a fitted effect of over 40% in size
Method in brief: as §1

[6] = Quantitative High-Throughput drug screen in 47 multiple myeloma cell lines against the NCATS MIPE library collection: PE2_PLB cell viability assay (AID 1919869); also: nearly all actives have a fitted effect of over 35% in size
Method in brief: as §1

[7] = Quantitative High-Throughput drug screen in 47 multiple myeloma cell lines against the NCATS MIPE library collection: PCM6_Riken cell viability assay (AID 1919870); also: nearly all actives have a fitted effect of over 30% in size
Method in brief: as §1

[8] = Quantitative High-Throughput drug screen in 47 multiple myeloma cell lines against the NCATS MIPE library collection: KMS11_JCRBsus cell viability assay (AID 1919873); also: nearly all actives have a fitted effect of over 50% in size
Method in brief: as §1

[9] = Quantitative High-Throughput drug screen in 47 multiple myeloma cell lines against the NCATS MIPE library collection: KMS28BM_JCRB cell viability assay (AID 1919874); also: nearly all actives have a fitted effect of over 35% in size
Method in brief: as §1

[10] = qHTS drug screen for cell cycle checkpoint inhibitors in PARPi-resistant BRCA-mutant ovarian cancer cell lines. (AID 1963452; calls by dose curve); conditions: PEO1/OlaR viability, CellTiter-Glo luminescence, 96 h; for Z-AUC: stronger effect = lower value
Method in brief: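 PEO1, PEO4 and PEO1/OlaR ovarian cancer cells, 600 per well, exposed 96 h at 37C to a dilution series. Viability read by CellTiter-Glo luminescence, normalized to DMSO and empty wells; activity summarized as Z-AUC.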

[11] = Quantitative High-Throughput drug screen in 47 multiple myeloma cell lines against the NCATS MIPE library collection: UTMC2_PLB cell viability assay (AID 1919868); conditions: CellTiter-Glo ATP luminescence, 48 h; viability (% of DMSO control): at 45.8 µM (top of the series) unless noted; also: nearly all actives have a fitted effect of over 55% in size
Method in brief: as §1

[12] = Quantitative High-Throughput drug screen in 47 multiple myeloma cell lines against the NCATS MIPE library collection: RPMI8226_ATCC cell viability assay (AID 1919871); also: nearly all actives have a fitted effect of over 30% in size
Method in brief: as §1

[13] = Quantitative High-Throughput drug screen in 47 multiple myeloma cell lines against the NCATS MIPE library collection: OPM2_DSMZ cell viability assay (AID 1919872); also: nearly all actives have a fitted effect of over 30% in size
Method in brief: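 Luminescent ATP measurement with CellTiter-Glo gives viability, scaled between DMSO-only wells (100%) and media-only wells (0%). Cells, 500 per well, faced library compounds for 48 hours at 37C.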

[14] = Quantitative High-Throughput drug screen in 47 multiple myeloma cell lines against the NCATS MIPE library collection: OCIMY7_PLB cell viability assay (AID 1918987); also: nearly all actives have a fitted effect of over 65% in size
Method in brief: as §1

[15] = Quantitative High-Throughput drug screen in 47 multiple myeloma cell lines against the NCATS MIPE library collection: OCIMY5_PLB cell viability assay (AID 1918988); also: nearly all actives have a fitted effect of over 65% in size
Method in brief: as §1

[16] = Quantitative High-Throughput drug screen in 47 multiple myeloma cell lines against the NCATS MIPE library collection: XG6_PLB cell viability assay (AID 1919865); also: nearly all actives have a fitted effect of over 40% in size
Method in brief: as §1

[17] = Quantitative High-Throughput drug screen in 47 multiple myeloma cell lines against the NCATS MIPE library collection: L363_DSMZ cell viability assay (AID 1918984); also: nearly all actives have a fitted effect of over 40% in size
Method in brief: as §1

[18] = measured here: PEO1 parental Z-AUC
Potency is read from the fitted curve at half-maximal effect.

C=CC(=O)Nc1cccc(Oc2nc(Nc3ccc(N4CCN(C)CC4)cc3OC)ncc2Cl)c1
inactive: Z-AUC [10] -0.915
active: Potency [1] 16.6 µM | Potency [2] 0.662 µM | Potency [3] 23.5 µM | Potency [4] 0.0047 µM | Potency [5] 0.0187 µM | Potency [6] 0.526 µM | Potency [7] 7.43 µM | Potency [8] 13.2 µM | Potency [9] 20.9 µM
-0.954: Z-AUC ([10]; measured here: PEO4 Z-AUC)
-0.879: Z-AUC [10, 18]

CN(C)CC(C)(C)CNc1nn2c(-c3ccccc3)nnc2cc1C1CCC1
0.768: Z-AUC [10, 18]
active: Potency [5] 10.5 µM | Potency [11] 1.05 µM | Potency [6] 11.8 µM
0.988: Z-AUC ([10]; measured here: PEO4 Z-AUC)
inactive: Potency [12] | Potency [13] | Potency [8] | Z-AUC [10] 0.384

O=C(O)C1(Cc2cccc(Nc3nccs3)n2)CCC(Oc2cccc(Cl)c2F)CC1 (stereo not given)
-1.23: Z-AUC [10, 18]
active: Potency [14] 0.296 µM | Potency [15] 0.662 µM | Potency [2] 0.332 µM | Potency [16] 0.209 µM | Potency [4] 0.0526 µM | Potency [5] 0.148 µM | Potency [11] 0.0372 µM | Potency [7] 0.418 µM | Potency [8] 0.296 µM | Potency [9] 0.332 µM
-1.84: Z-AUC ([10]; measured here: PEO4 Z-AUC)
inactive: Potency [3] | Potency [12] | Z-AUC [10] -0.463

CN(C1CCc2c(c3ccccc3n2CC(=O)O)C1)S(=O)(=O)c1ccc(F)cc1 (stereo not given)
active: Potency [17] 1.48 µM | Potency [3] 18.7 µM | Potency [16] 1.87 µM | Potency [4] 3.72 µM | Potency [5] 0.0743 µM | Potency [7] 3.72 µM
inactive: Potency [6] | Potency [12] | Potency [13]

COc1cc(C(C)C)c2c(c1)S(=O)(=O)N(COc1cc(=O)n3cccc(OCCN4CCCCC4)c3n1)C2=O
inactive: Potency [13] | Z-AUC [10] 1.15
1.06: Z-AUC [10, 18]
active: Potency [17] 18.7 µM | Potency [14] 11.8 µM | Potency [2] 23.5 µM | Potency [16] 0.833 µM | Potency [4] 2.09 µM | Potency [5] 16.6 µM | Potency [11] 26.4 µM | Potency [6] 18.7 µM | Potency [7] 18.7 µM
0.892: Z-AUC ([10]; measured here: PEO4 Z-AUC)

CC(C)(C)c1cc(NC(=O)Nc2ccc(-c3cn4c(n3)sc3cc(OCCN5CCOCC5)ccc34)cc2)no1
0.804: Z-AUC [10, 18]
0.987: Z-AUC ([10]; measured here: PEO4 Z-AUC)
inactive: Potency [17] | Potency [14] | Potency [7] | Potency [9] | Z-AUC [10] 1.23
active: Potency [15] 9.35 µM | Potency [16] 0.418 µM | Potency [6] 0.148 µM | Potency [13] 5.26 µM

C[C@@H]1COC(Nc2ccc3ncnc(Nc4ccc(OCc5nccs5)c(Cl)c4)c3c2)=N1
-1.07: Z-AUC ([10]; measured here: PEO4 Z-AUC)
-1.34: Z-AUC [10, 18]
active: Potency [17] 9.35 µM | Potency [15] 2.96 µM | Potency [2] 16.6 µM | Potency [3] 18.7 µM | Potency [16] 0.0372 µM | Potency [4] 0.105 µM | Potency [5] 3.72 µM | Potency [11] 2.96 µM | Potency [6] 4.18 µM | Potency [7] 2.96 µM | Potency [12] 33.2 µM | Potency [13] 26.4 µM | Potency [8] 18.7 µM | Potency [10] 13.8 µM
